This is part of a sample that, as a whole, favours compounds with a hit. Of some 83,000 tested, about 20% had one in any assay.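 Method: cells in 96-well plates; compound added at one concentration; 48 h incubation; percent growth measured; values under 10 scored active.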 A number with no mark means an inactive call. Active and inactive are the calls of the source.
Tests used:
Assay in all cases: NCI-60 one-dose screen, 48 h (100 = growth as untreated, 0 = no growth, -100 = all killed)
HCT-15 colon = conditions: 10 µM unless noted
SNB-75 CNS = conditions: 10 µM unless noted
SNB-19 CNS = conditions: 10 µM unless noted
U251 CNS = conditions: 10 µM unless noted
PC-3 prostate = conditions: 10 µM unless noted
SK-MEL-5 melanoma = conditions: 10 µM unless noted
UACC-62 melanoma = conditions: 10 µM unless noted
LOX IMVI melanoma = conditions: 10 µM unless noted
SK-MEL-28 melanoma = conditions: 10 µM unless noted
SK-MEL-2 melanoma = conditions: 10 µM unless noted
EKVX NSCLC = conditions: 10 µM unless noted
SN12C renal = conditions: 10 µM unless noted
UO-31 renal = conditions: 10 µM unless noted
ACHN renal = conditions: 10 µM unless noted
CAKI-1 renal = conditions: 10 µM
A498 renal = conditions: 10 µM unless noted
CCRF-CEM leukemia = conditions: 10 µM unless noted
MOLT-4 leukemia = conditions: 10 µM unless noted
TK-10 renal = conditions: 10 µM unless noted

Row | Structure (SMILES) | growth (HCT-15 colon) | growth (SNB-75 CNS) | growth (SNB-19 CNS) | growth (U251 CNS) | growth (PC-3 prostate) | growth (SK-MEL-5 melanoma) | growth (UACC-62 melanoma) | growth (LOX IMVI melanoma) | growth (SK-MEL-28 melanoma) | growth (SK-MEL-2 melanoma) | growth (EKVX NSCLC) | growth (SN12C renal) | growth (UO-31 renal) | growth (ACHN renal) | growth (CAKI-1 renal) | growth (A498 renal) | growth (CCRF-CEM leukemia) | growth (MOLT-4 leukemia) | growth (TK-10 renal)
1 | COCCNC(C(=O)c1ccccc1)c1ccccc1 (stereo not drawn) | 99.6% | 88.2% | 97% | 95.1% | 92.7% | 96.6% | 97.9% | 103% | 105% | 107% | 99.2% | 100% | 97.7% | 106% | 102% | 88.4% | 101% | 98.6% | –
2 | CCOc1ccccc1C(=O)N1CCN(c2cc(Cl)cc(Cl)c2)CC1 | 11.2% | 34.3% | 24% | 12.5% | 10.6% | -44.1% (active) | 19.5% | 17.7% | 54.7% | 18.5% | 34.1% | 25.7% | 24.9% | 21.9% | – | 6.38% (active) | 7.43% (active) | 7.37% (active) | 55.5%
3 | COc1cccc(-c2nc3sccn3c2-c2ccnc(NCCNC(=O)Nc3cccc(C(F)(F)F)c3)n2)c1 | 45.9% | 71.8% | 74.8% | 58.1% | 32.9% | 51.5% | 50.5% | 44.3% | 78.4% | 61.9% | 61.5% | 68.8% | 39.7% | 46.2% | 40% | 61.6% | 27% | 36.7% | –
4 | O=c1c2ccccc2sc2c(NCCN3CCOCC3)nc3ccccc3c12 | 27.1% | 42.8% | 79.3% | 42.3% | 43.2% | 54.8% | 33.3% | 5.67% (active) | 69.4% | 102% | 70.9% | 59.4% | 47.6% | 43.5% | – | 43.7% | 36.3% | 37% | –
5 | O=C(Nc1ccccc1Cl)c1c[nH]c(=O)c(-c2ccc(N3CCCOC4(CC4)C3)cc2)c1 | 78.8% | 73% | 72.4% | 75.9% | 57.5% | 8.08% (active) | – | 46.7% | 78.4% | 70.1% | 37.6% | 74.9% | 65.7% | 72.2% | – | 47.9% | 48.3% | – | 52.4%
6 | Cc1cc(N2CCOCC2)nc(N(CCNc2ccnc3cc(Cl)ccc23)Cc2ccco2)n1 | 35.8% | 59.5% | 41.5% | 6.13% (active) | 46.7% | 39.7% | 26% | 18.1% | 52.4% | 23.3% | 56.7% | 47.5% | 24.3% | 27% | – | 50.9% | -11.3% (active) | 5.1% (active) | 10.9%
7 | CCOc1ccc(Cc2nccc3cc(OCC)c(OCC)cc23)cc1OCC | 59.8% | 99.6% | 62.5% | 62.8% | 52.9% | 47.1% | 50.7% | 53.8% | 91.7% | 80.4% | 42% | 58.9% | 37.5% | – | 48% | 35.5% | 58.7% | 27.2% | 68.6%
8 | Cc1cn(-c2nc3c(c(NCc4ccccc4)n2)COCC3)c2cccc(C(N)=O)c12 | 81.9% [0.5 µM] | 107% [0.5 µM] | 97.4% [0.5 µM] | 93.5% [0.5 µM] | 83.8% [0.5 µM] | -20.3% [0.5 µM] (active) | 44.3% [0.5 µM] | 16.3% [0.5 µM] | 96.5% [0.5 µM] | 38.1% [0.5 µM] | 85.9% [0.5 µM] | 30.8% [0.5 µM] | 55% [0.5 µM] | 39.5% [0.5 µM] | – | 85.1% [0.5 µM] | 49.1% [0.5 µM] | 60.6% [0.5 µM] | 83.2% [0.5 µM]
9 | COC(=O)c1oc2c(C(C)=O)c(OCCN3CCCCC3)ccc2c1C | 110% | 226% | 125% | 105% | 93.9% | 102% | 122% | 96.5% | 133% | 88.7% | 113% | 119% | 84.5% | 108% | – | 131% | – | 108% | 92.1%

Source: PubChem BioAssay (NCI)
